# ± gives the standard deviation.
# System: MILI (PIWIL2) piRISC loaded with L1MC piRNA (26 nt)
# Assay: pre-steady-state target cleavage rate (min^-1); guide: L1MC piRNA 5'p-UAACUAAAUACUAUGCAAGCUGUAGG; higher = faster piRNA-guided slicing of the target
# Conditions: auxiliary factor: 500 nM mouse GTSF1
# Outline: (§1)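 Sequencing of uncleaved targets, normalised to depth and to weakly complementary targets, was the readout of this Cleave-'n-Seq assay. A transcribed, DNA-blocked target RNA library (0.1 nM) was mixed with 1 nM active affinity-purified piRISC carrying one synthetic guide, with or without 500 nM GTSF1 partner protein, in HEPES–potassium acetate buffer at 33 °C for 0–8 or 0–960 min. Three trials were pooled, k3 was capped at 0.0001 min^-1, and a burst-and-steady-state fit gave the pre-steady-state cleavage rate.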
row,Sequence,pre-steady-state target cleavage rate
1,UCCUCCUACAGCUUGCAAUCUAUUUUCAAA,0.0216 ± 0.0095
2,UCCUGGAUCAGGUUGCAUAGUAUUUUCAAA,0.07 ± 0.023
3,UCCUGGAUGUCCUUGCAUAGUUUUUACUUA,0.00658 ± 0.0044
4,UCCUGGAUCAGGAAGCAUAGUAUUUAGAAA,0.0247 ± 0.0063
5,UCCUGCUACAGGAAGCAUAGUAUUUACAAA,0.0258 ± 0.008
6,UCCUGGAUGUCCUUGCUAAGUAUUUAGUUA,0.00944 ± 0.0051
7,UCCUGCUACAGCUUGGUAAGUAUUUAGAAA,0.0107 ± 0.0045
8,UCCUGGAUGUCGAUGCAUAGUAUUAUGUUA,0.0412 ± 0.011
9,UCCUGGAUGUCCAUGCAUAGUAUUUAGAUA,0.0163 ± 0.0062
10,UCCUCCUACAGCUUCGUUAGUAUUUAGAAA,0.0202 ± 0.0065
11,UCCUGGAUGUCCUUGCAUAGUUUUUAGUAA,0.013 ± 0.0043
12,UCCUGCUACAGCUUGCAUAGAAUUUUCAAA,0.0169 ± 0.0066
13,UCCUGGAUGUCGAUGCAUAGUCAUUUAGUUA,0.00452 ± 0.004
14,UCCUGGAACACCUUGCAUAGUAUUUUCAAA,0.0441 ± 0.015
15,UCCUGGAUGUCGAUGCAUAGUAUUCAGUUA,0.0263 ± 0.0083
16,UCCUGGAUGAGCUUGGAUUGUAUUUAGUUA,0.0185 ± 0.0063

# Same assay, conditions: auxiliary factor: none (no GTSF1)
row,Sequence,pre-steady-state target cleavage rate
1,UCCUGGAUGUCGAAGCAUAGUAUUUGUUA,< 0.0001
2,UCCUGGAUGUCGAAGCAUAGUUAAAUCAAA [g10:g16:cont:t1A],< 0.0001
3,UCCUGGAUGUCGAACGUUACUAUUAAGUUA,< 0.0001

# System: EfPiwi piRISC loaded with L1MC piRNA (26 nt)
# Assay: pre-steady-state target cleavage rate (min^-1); auxiliary factor: none (no Gtsf1); guide: L1MC piRNA 5'p-UAACUAAAUACUAUGCAAGCUGUAGG; MIWI and MILI are mouse PIWI proteins and EfPiwi is from a freshwater sponge; tags in brackets are library labels; higher = faster piRNA-guided slicing of the target
# Conditions: not given
# Outline: as §1
row,Sequence,pre-steady-state target cleavage rate
1,UCCUGGAUGUCGUUGCAUAGUAUUUUCAAA [g6:g18:cont:t1A],< 0.0001
2,UCCUGGAACAGCUUCCAUAGUAUUUACUUA,< 0.0001
3,UCCUGGAUGUCGAACCUAUGUAUUUAGUUA,< 0.0001
4,UCCUGGAUGUCGAACGUAAGAAUUUAGUAA,< 0.0001
5,UCCUCCUACAGCUUGCAAUCUAUUUUCAAA,< 0.0001
6,UCCUGGUACAGCUUGCAUAGUAUAUACUUA,< 0.0001
7,UCCUGGAUCAGGUUGCAUAGUAUUUUCAAA,< 0.0001
8,UCCUGGAUGUCGAACGUAUCUAUUUAGAAA [g4:g10:cont:t1A],< 0.0001
9,UCCUGGAUGUCGAACGUAAGUAUUUAUUA,< 0.0001
10,UCCUGGAUGUCCUUGCAUAGUUUUUACUUA,< 0.0001
11,UCCUGGAUGUCCUUGCAAUCAUAAAUCAAA [g14:g19:cont:t1A],< 0.0001
12,UCCUGGAUCAGGAAGCAUAGUAUUUAGAAA,< 0.0001
13,UCCUGGAUGUCGAACGUUAAUAUUUAGUUA,< 0.0001
14,UCCUGCUACAGGAAGCAUAGUAUUUACAAA,< 0.0001
15,UCCUGGAUGUCGUUCCAUAGUAUAUAGUUA,< 0.0001
16,UCCUGGAUGUCCUUGCUAAGUAUUUAGUUA,< 0.0001
17,UCCUGGUACAGGAAGCAUAGUAUUUAGAAA,< 0.0001
18,UCCUGGAUGUCGAACGUAUCUAUUUGGUUA,< 0.0001
19,UCCUGGAUGUCGAAGCAUAGGAUUUAGUUA,< 0.0001
20,UCCUGCUACAGCUUGGUAAGUAUUUAGAAA,< 0.0001

row,Sequence,pre-steady-state target cleavage rate
1,UCCUGGAUGUCGAUGCAUAGUAUUAUGUUA,< 0.0001
2,UCCUGGAUGUCCAUGCAUAGUAUUUAGAUA,< 0.0001
3,UCCUGGAUGUCGAACGUAUGAUUUAGUUA,< 0.0001
4,UCCUGGAUGUCGAAGCAUAGUAUUUGUUA,< 0.0001
5,UCCUCCUACAGCUUCGUUAGUAUUUAGAAA,< 0.0001
6,UCCUGGAUGUCGAACGUAUCUAUUUAAUUA,< 0.0001
7,UCCUGGAUGUCGAAGCUAUAGUAUUUAGUUA,< 0.0001
8,UCCUGGAUGUCGAAGCAUAGUAUAAUCAAA [g8:g16:cont:t1A],< 0.0001
9,UCCUGGAUGUCCUUGCAUAGUUUUUAGUAA,< 0.0001
10,UCCUGGAUGUCGAACGAUAGUAUUUGAGUUA,< 0.0001
11,UCCUGCUACAGCUUGCAUAGAAUUUUCAAA,< 0.0001
12,UCCUGGAUGUCGAACGUUCGUAUUUAGUUA,< 0.0001
13,UCCUGGAUGUCGAACGUUAGUAAUUAGUAA,< 0.0001
14,UCCUGGAUGUCGAAGCAUAGUUAAAUCAAA [g10:g16:cont:t1A],< 0.0001
15,UCCUGGAUGUCGAUGCAUAGUCAUUUAGUUA,< 0.0001
16,UCCUGGAACACCUUGCAUAGUAUUUUCAAA,< 0.0001
17,UCCUGGAUGUCGAUGCAUAGUAUUCAGUUA,< 0.0001
18,UCCUGGAUGUCCUUCCAUAGUAAUUAGUUA,< 0.0001
19,UCCUGGAUGAGCUUGGAUUGUAUUUAGUUA,< 0.0001
20,UCCUGGAUGUCGAACGUUACUAUUAAGUUA,< 0.0001

# Source: the supplement of paper PMC10338343
